For 16 compounds, growth results are on record in PubChem BioAssay (NCI).

Structures are written as SMILES. This is part of a sample that, as a whole, favours compounds with a hit. Of some 83,000 tested, about 20% had one in any assay.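 A percent growth of 40 corresponds to 60% growth inhibition; 0 means no net growth; -100 means all cells died. Active threshold: below 10.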 Values without a mark were called inactive. Activity calls are given as the source filed them.

Some test systems named below: T-47D breast; BT-549 breast; MDA-MB-435 melanoma; SW-620 colon; MCF7 breast; HCT-116 colon; HCC-2998 colon; KM12 colon.
Holding throughout (experiment): NCI-60 one-dose screen, 48 h (100 = growth as untreated, 0 = no growth, -100 = all killed)
Holding throughout (conditions): 10 µM unless noted

For the compound `CCn1c2ccc(O)cc2c2c(C)c3c[n+](C(C)C)ccc3c(C)c21`, the growth is -15.4% (active) in the assay with T-47D breast; 9.02% (active) in the assay with BT-549 breast; 28.5% in the assay on MDA-MB-435 melanoma; 25.6% with SW-620 colon; 17.8% in the assay on MCF7 breast; 37.3% with HCT-116 colon. The growth was 42.6% with HCC-2998 colon and 15% with KM12 colon.
In the case of `COc1ccc2nc(Cl)c(/C=C/C(=O)c3ccc(NC(=O)CSc4nnc(-c5ccc(Cl)c(Cl)c5)n4-c4ccccc4)cc3)cc2c1`, the growth in the assay on T-47D breast was 83.5%; in the assay on BT-549 breast, 80%; with MDA-MB-435 melanoma, 95.6%; in the assay on SW-620 colon it was 92.3%; in the assay with MCF7 breast, 82.5%; in the assay on HCT-116 colon, 68.6%. The growth was 105% with HCC-2998 colon and 98.4% in the assay with KM12 colon.
As to `Cc1ccc(/C=C/C(=O)c2ccc(NC(=O)CSc3nc4c([nH]3)c(=O)n(C)c(=O)n4C)cc2)c(C)c1`, the growth with T-47D breast was 37.2%; with BT-549 breast, 69.9%; in the assay on MDA-MB-435 melanoma, 60.7%; in the assay with SW-620 colon, 49%; with MCF7 breast, 39.8%; in the assay on HCT-116 colon, 5.13% (active). For the same compound, the growth in the assay on HCC-2998 colon was 45.1%; in the assay with KM12 colon it was 37.5%.
With `Oc1c(Cl)cc(Cl)c2ccc(Cn3cc(-c4cccc(C(F)(F)F)c4)nn3)nc12`, the growth with T-47D breast was 58.9%; in the assay with BT-549 breast, 75%; in the assay on MDA-MB-435 melanoma, 73.9%; with SW-620 colon it was 28.7%; in the assay with MCF7 breast, 42.3%; in the assay on HCT-116 colon, 14%. Further, the growth in the assay on HCC-2998 colon is 99.5%; in the assay on KM12 colon, 100%.
Consider `O=C1CC2C=CCN2C=C1NC(=O)C1CCCCC1` (stereo not drawn), for which the growth is 84% with T-47D breast; 117% in the assay on BT-549 breast; 102% in the assay on MDA-MB-435 melanoma; 107% in the assay on SW-620 colon; 92.3% in the assay with MCF7 breast; 94.8% in the assay with HCT-116 colon. Moreover, the growth in the assay on HCC-2998 colon was 88.3%; with KM12 colon, 96.1%.
As to `CCN(CC)CCNC(=O)c1ccc(-c2nc3ccc4[nH]ncc4c3c3c2CCCC3)cc1`, the growth was 44.6% in the assay on T-47D breast; 59.5% with BT-549 breast; 42.9% in the assay with MDA-MB-435 melanoma; 28.4% in the assay on SW-620 colon; 62.4% in the assay on MCF7 breast; 24.1% with HCT-116 colon. In addition, the results for the growth with HCC-2998 colon and with KM12 colon were 84.3% and 46.2%, respectively.
Take `CC(C)C[C@@H](C(=O)N[C@H](C(=O)OC1CCCC1)c1ccccc1)[C@H](O)C(=O)NO`: the growth in the assay with T-47D breast was 36.7%; in the assay on BT-549 breast it was 69.7%; with MDA-MB-435 melanoma it was 49.4%; with SW-620 colon it was 49.8%; in the assay with MCF7 breast, 43.3%; in the assay on HCT-116 colon, 56.7%. Moreover, the growth in the assay with HCC-2998 colon is 94.4%; in the assay with KM12 colon it was 65.7%.
With `O=C(O)CCCn1c(SCc2c(Cl)cccc2Cl)nc2ccsc2c1=O`, the growth in the assay on T-47D breast is 35.5%; with BT-549 breast, 34.2%; in the assay on MDA-MB-435 melanoma, -58.4% (active); with SW-620 colon, 15.1%; in the assay with MCF7 breast, 20.6%; in the assay with HCT-116 colon, 18.8%. Further, the values for the growth in the assay on HCC-2998 colon and in the assay on KM12 colon were 29.6% and 18.3%, respectively.
On to `CC1(C)OC(=O)C(=Cc2cccc(Br)c2)C(=O)O1`, for which the growth is 92.7% with T-47D breast; 108% in the assay on BT-549 breast; 108% with MDA-MB-435 melanoma; 102% in the assay with SW-620 colon; 102% in the assay with MCF7 breast; 102% in the assay with HCT-116 colon. Besides, the growth in the assay on HCC-2998 colon was 113%; with KM12 colon, 111%.
For `CN1CCN(CCCOC(=O)c2c3c(n4ccccc24)C(=O)c2ncccc2C3=O)CC1`, the growth with T-47D breast was 47.6%; in the assay with BT-549 breast, 24.9%; in the assay with MDA-MB-435 melanoma, -40.4% (active); in the assay on SW-620 colon it was -57.2% (active); with MCF7 breast, -45.9% (active); in the assay with HCT-116 colon it was -29.5% (active). Moreover, the growth in the assay with HCC-2998 colon is 29.9%; in the assay with KM12 colon it was 17.5%.
Turning to `O=C(N=Nc1c(O)[nH]c2ccccc12)Nc1ccc(Cl)cc1`, the growth in the assay on T-47D breast is 87.2%; in the assay with BT-549 breast, 103%; with MDA-MB-435 melanoma, 95.5%; in the assay on SW-620 colon it was 90.3%; with MCF7 breast, 76.3%; in the assay on HCT-116 colon, 94.4%. Besides, the growth is 99% with HCC-2998 colon and 81.1% in the assay with KM12 colon.
As for `COc1ccc(C/C(C)=C(\c2ccc(O)cc2)c2ccc(OCCN3CCCC3)cc2)cc1`, the growth in the assay with T-47D breast was 73.3%; in the assay on BT-549 breast it was 110%; in the assay on MDA-MB-435 melanoma it was 103%; in the assay with SW-620 colon, 104%; in the assay with MCF7 breast, 63.3%; in the assay with HCT-116 colon it was 93.8%. The growth in the assay with HCC-2998 colon is 104%; in the assay on KM12 colon, 106%.
On to `CCCCCCC(=O)Nc1ncc(Cc2ccc(C)cc2)s1`, for which the growth was 35.4% with T-47D breast; 59.1% in the assay with BT-549 breast; -25.9% (active) in the assay on MDA-MB-435 melanoma; 22.4% in the assay with SW-620 colon; 24.7% in the assay with MCF7 breast; 33.3% in the assay with HCT-116 colon. Further, the growth in the assay with HCC-2998 colon was 70.3%; with KM12 colon, 30.7%.
As for `COC(=O)c1nc(-c2ccccc2)oc1S(=O)(=O)N1CCC(C(N)=O)CC1`, the growth is 36% with T-47D breast; 76.2% in the assay on BT-549 breast; 59.5% in the assay on MDA-MB-435 melanoma; 25.4% in the assay on SW-620 colon; 32% in the assay on MCF7 breast; 43.9% in the assay on HCT-116 colon. Besides, the figures for the growth with HCC-2998 colon and in the assay on KM12 colon were 104% and 87.8%, respectively.
On to `NC(=O)c1ccc(NC(=O)c2oc3ccccc3c2-c2cnn(-c3ccccc3)c2)cc1`, for which the growth with T-47D breast was 49.8% [50 µM]; with BT-549 breast, 22.2% [50 µM]; in the assay with MDA-MB-435 melanoma, 37.7% [50 µM]; with SW-620 colon, 12.8% [50 µM]; with MCF7 breast it was -1.73% [50 µM] (active); with HCT-116 colon, 9.74% [50 µM] (active). The growth with HCC-2998 colon was 28.7% [50 µM]; in the assay on KM12 colon, 34.1% [50 µM].
Regarding `COC(=O)C1=Nc2ccc(F)cc2/C1=C\c1sc(Nc2ccc(O)cc2)nc1O`, the growth with T-47D breast is 62.4%; with BT-549 breast, 35%; in the assay on MDA-MB-435 melanoma, 0.954% (active); in the assay on SW-620 colon, 65.9%; with MCF7 breast it was 22%; in the assay on HCT-116 colon, 64%. Further, the growth in the assay with HCC-2998 colon is 79.3%; in the assay on KM12 colon, 49.5%.
